# Test results as given in ChEMBL document CHEMBL5606460, “ASAP - DENV-2 NS2B-NS3 protease fluorescence single point” (2024).
# About 110 (5.5%) of roughly 2,000 compounds showed an effect of 50% or more. The full list was thinned out, with strong results kept by preference.
# Molecular target: Genome polyprotein (dengue virus type 2) (UniProt P29990)
# [1] = Thailand/16681/1984, Concentration 25.0 uM, Number of replicates 1.0
smiles,measurement,setting,value
CC(C)(CO)NC(=O)c1cc(Cl)cc(NS(=O)(=O)c2ccccc2)c1,inhibition,"Thailand/16681/1984, Concentration 49.5 uM, Number of replicates 2.0, Standard deviation 0.43077113751226487 %",-5.72%
same,inhibition,"Thailand/16681/1984, Concentration 99.01 uM, Number of replicates 2.0, Standard deviation 0.028975789763845603 %",-4.57%
same,inhibition,"Thailand/16681/1984, Concentration 198.0 uM, Number of replicates 2.0, Standard deviation 1.4999717780869397 %",-2.99%
O=Cc1ccc(N2CCC(C(=O)NCc3cc(C(F)(F)F)ccc3C(F)(F)F)CC2)cc1,inhibition,[1],1.04%
Cn1cnc2[nH]c(C(=O)N3CC[C@H](c4c[nH]c5ccccc45)C3)cc21,inhibition,"Thailand/16681/1984, Concentration 49.5 uM, Number of replicates 2.0, Standard deviation 2.003876801484884 %",-2.49%
same,inhibition,"Thailand/16681/1984, Concentration 99.01 uM, Number of replicates 2.0, Standard deviation 1.2772748269322285 %",-1.94%
same,inhibition,"Thailand/16681/1984, Concentration 198.0 uM, Number of replicates 2.0, Standard deviation 1.685869304282425 %",-0.105%
O=Cc1ccc(N2CCC(C(=O)Nc3cc(Cl)cc(Cl)c3O)CC2)cc1,inhibition,[1],98.2%
O=Cc1ccc(N2CCC(C(=O)Nc3c(Cl)cc(Cl)cc3Br)CC2)cc1,inhibition,[1],13.4%
O=Cc1ccc(N2CCC(C(=O)Nc3ccc(Cl)c(Cl)c3)CC2)cc1,inhibition,[1],11.8%
O=Cc1ccc(N2CCC(C(=O)Nc3cc(Cl)ccc3Br)CC2)cc1,inhibition,[1],13.8%
O=Cc1ccc(N2CCC(C(=O)Nc3cc(Cl)c(F)c(Cl)c3)CC2)cc1,inhibition,[1],13.1%
O=Cc1ccc(N2CCC(C(=O)Nc3ccc([N+](=O)[O-])cc3Cl)CC2)cc1,inhibition,[1],23.5%
O=Cc1ccc(N2CCC(C(=O)Nc3ccc(O)cc3[N+](=O)[O-])CC2)cc1,inhibition,[1],24.5%
O=Cc1ccc(N2CCC(C(=O)Nc3cc(Cl)cc([N+](=O)[O-])c3O)CC2)cc1,inhibition,[1],90.5%
O=Cc1ccc(N2CCC(C(=O)Nc3cc(Cl)c(O)c(Cl)c3)CC2)cc1,inhibition,[1],100%
c1cnc2c(C3CCN(Cc4cnn5ccccc45)CC3)c[nH]c2c1,inhibition,"Thailand/16681/1984, Concentration 49.5 uM, Number of replicates 2.0, Standard deviation 1.316281988110152 %",-4.72%
same,inhibition,"Thailand/16681/1984, Concentration 99.01 uM, Number of replicates 2.0, Standard deviation 2.2605015442223797 %",-3.44%
same,inhibition,"Thailand/16681/1984, Concentration 198.0 uM, Number of replicates 2.0, Standard deviation 0.9691516929362414 %",-2.08%
O=Cc1ccc(N2CCC(C(=O)N3CCN(C(=O)Cc4ccccc4)CC3)CC2)cc1,inhibition,[1],12.3%
CN(C)C1(CNC(=O)C2CCN(c3ccc(C=O)cc3)CC2)CCOCC1,inhibition,[1],12.1%
NCc1ncc(C(=O)Nc2ccccc2N2CCC(CO)CC2)c(C(F)(F)F)n1,inhibition,"Thailand/16681/1984, Concentration 49.5 uM, Number of replicates 2.0, Standard deviation 1.1543273279104322 %",2.58%
same,inhibition,"Thailand/16681/1984, Concentration 99.01 uM, Number of replicates 2.0, Standard deviation 0.2964400275887672 %",4.99%
same,inhibition,"Thailand/16681/1984, Concentration 198.0 uM, Number of replicates 2.0, Standard deviation 0.14686490832106133 %",6.91%
NCc1cccc(NC(=O)[C@H]2CN(C(=O)OCc3ccccc3)CC23CCOCC3)c1,inhibition,"Thailand/16681/1984, Concentration 49.5 uM, Number of replicates 2.0, Standard deviation 3.4820905640560142 %",-2.83%
same,inhibition,"Thailand/16681/1984, Concentration 99.01 uM, Number of replicates 2.0, Standard deviation 3.010767204046265 %",-1.08%
same,inhibition,"Thailand/16681/1984, Concentration 198.0 uM, Number of replicates 2.0, Standard deviation 2.6769829613344203 %",-0.776%
O=Cc1ccc(N2CCC(C(=O)Nc3ccc(OC(F)(F)F)cc3Cl)CC2)cc1,inhibition,[1],13.6%
COc1cc(COc2cncnc2)nc(N2CCNCC2)n1,inhibition,"Thailand/16681/1984, Concentration 49.5 uM, Number of replicates 2.0, Standard deviation 3.306986633712837 %",-2.35%
same,inhibition,"Thailand/16681/1984, Concentration 99.01 uM, Number of replicates 2.0, Standard deviation 2.7720530174645646 %",-0.505%
same,inhibition,"Thailand/16681/1984, Concentration 198.0 uM, Number of replicates 2.0, Standard deviation 2.4477408574870583 %",0.524%
O=C(NCc1c[nH]nn1)c1cc(Cl)ccc1NS(=O)(=O)c1ccc(Oc2ccccc2Cl)cc1,inhibition,"Thailand/16681/1984, Concentration 49.5 uM, Number of replicates 2.0, Standard deviation 0.023138282657692737 %",75.2%
same,inhibition,"Thailand/16681/1984, Concentration 99.01 uM, Number of replicates 2.0, Standard deviation 0.008898717007196123 %",63.2%
same,inhibition,"Thailand/16681/1984, Concentration 198.0 uM, Number of replicates 2.0, Standard deviation 0.06140627240643217 %",36.5%
O=C(NCc1cocn1)c1cc(Cl)ccc1NS(=O)(=O)c1ccc(Oc2ccccc2Cl)cc1,inhibition,"Thailand/16681/1984, Concentration 49.5 uM, Number of replicates 2.0, Standard deviation 0.2927162692291327 %",78.5%
same,inhibition,"Thailand/16681/1984, Concentration 99.01 uM, Number of replicates 2.0, Standard deviation 0.11144031356026086 %",70.2%
same,inhibition,"Thailand/16681/1984, Concentration 198.0 uM, Number of replicates 2.0, Standard deviation 0.4940824474713894 %",60.8%
Cc1ccc(CNC(=O)c2cc(Cl)ccc2NS(=O)(=O)c2ccc(Oc3ccccc3Cl)cc2)s1,inhibition,"Thailand/16681/1984, Concentration 49.5 uM, Number of replicates 2.0, Standard deviation 0.032039697063193553 %",83.2%
same,inhibition,"Thailand/16681/1984, Concentration 99.01 uM, Number of replicates 2.0, Standard deviation 0.20602188771616411 %",78.6%
same,inhibition,"Thailand/16681/1984, Concentration 198.0 uM, Number of replicates 2.0, Standard deviation 0.539307027447943 %",69.5%
COc1cccc(Cn2cc(C3CCNCC3)c(C)n2)n1,inhibition,"Thailand/16681/1984, Concentration 49.5 uM, Number of replicates 2.0, Standard deviation 0.5897033629115713 %",-3.33%
same,inhibition,"Thailand/16681/1984, Concentration 99.01 uM, Number of replicates 2.0, Standard deviation 0.7206939136220955 %",-3.64%
same,inhibition,"Thailand/16681/1984, Concentration 198.0 uM, Number of replicates 2.0, Standard deviation 2.0772079346215944 %",-3.79%
CCCCCC(=O)N[C@H](C(=O)N1CCC[C@@H](N)C1)c1ccc(OCc2ccccc2)cc1,inhibition,"Thailand/16681/1984, Concentration 49.5 uM, Number of replicates 2.0, Standard deviation 1.275572557867722 %",-0.123%
same,inhibition,"Thailand/16681/1984, Concentration 99.01 uM, Number of replicates 2.0, Standard deviation 1.3300520589416613 %",0.674%
same,inhibition,"Thailand/16681/1984, Concentration 198.0 uM, Number of replicates 2.0, Standard deviation 1.6287502093065211 %",2.04%
O=Cc1ccc(N2CCC(C(=O)NCCc3cccc4ccccc34)CC2)cc1,inhibition,[1],11.1%
Cc1cc(CO)c2cccc(Cc3ccccc3C(=O)NCc3c(C)noc3C)c2n1,inhibition,"Thailand/16681/1984, Concentration 49.95 uM, Number of replicates 2.0, Standard deviation 0.3226747127660098 %",-0.757%
same,inhibition,"Thailand/16681/1984, Concentration 99.9 uM, Number of replicates 2.0, Standard deviation 0.21847019123152348 %",0.39%
COc1ccc(F)c(-c2nn(C)cc2NC(=O)c2ccccc2C(F)(F)F)c1,inhibition,"Thailand/16681/1984, Concentration 49.5 uM, Number of replicates 2.0, Standard deviation 3.583319549695768 %",-2.64%
same,inhibition,"Thailand/16681/1984, Concentration 99.01 uM, Number of replicates 2.0, Standard deviation 4.648656873158677 %",-2.47%
same,inhibition,"Thailand/16681/1984, Concentration 198.0 uM, Number of replicates 2.0, Standard deviation 3.7890463989356435 %",-2.09%
COc1ccc(F)cc1-c1ccccc1C(=O)Nc1cnn(C)c1,inhibition,"Thailand/16681/1984, Concentration 49.5 uM, Number of replicates 2.0, Standard deviation 2.2581672831644526 %",-4.25%
same,inhibition,"Thailand/16681/1984, Concentration 99.01 uM, Number of replicates 2.0, Standard deviation 1.9365380229757554 %",-2.49%
same,inhibition,"Thailand/16681/1984, Concentration 198.0 uM, Number of replicates 2.0, Standard deviation 2.756548372009165 %",-2.95%
Cn1cc(NC(=O)c2ccccc2C(F)(F)F)c(-c2ccc(CO)cc2)n1,inhibition,"Thailand/16681/1984, Concentration 49.5 uM, Number of replicates 2.0, Standard deviation 2.3161186941047496 %",-4.04%
same,inhibition,"Thailand/16681/1984, Concentration 99.01 uM, Number of replicates 2.0, Standard deviation 3.5021876776391307 %",-2.8%
same,inhibition,"Thailand/16681/1984, Concentration 198.0 uM, Number of replicates 2.0, Standard deviation 4.667974048773386 %",-3.05%
N#Cc1cccc(NC(=O)[C@@H](NC(=O)c2ccc(Oc3ccc(C(F)(F)F)cc3)cc2)c2ccc(OCc3ccccc3)cc2)c1,inhibition,"Thailand/16681/1984, Concentration 49.5 uM, Number of replicates 2.0, Standard deviation 0.9263674997821656 %",-5.09%
same,inhibition,"Thailand/16681/1984, Concentration 99.01 uM, Number of replicates 2.0, Standard deviation 0.4269393146330484 %",-4.04%
same,inhibition,"Thailand/16681/1984, Concentration 198.0 uM, Number of replicates 2.0, Standard deviation 0.9636779131327375 %",-5.31%
